This note sets out measurements from PubChem BioAssay AID1018 (Sanford-Burnham Center for Chemical Genomics, 2008).

In all, about 200,000 compounds went through this assay and about 15 (0.007%) were called active. This excerpt belongs to a sample that is enriched for actives. Unmarked numbers belong to inactive results. Rule as the data show it: active = displacement above about 50%; inactive = the rest.

The assay deals with E3 ubiquitin-protein ligase XIAP (Homo sapiens) (UniProt P98170). Put plainly: XIAP antagonists, biochemical, IAP family, fluorescence polarization (AID 1018). The following applies: XIAP BIR domain, fluorescence polarization peptide displacement; at 20 µM; hits give high values. A general note: In fluorescence polarisation assays a small probe gives low polarisation when free and higher when bound to something large.
Sequence of E3 ubiquitin-protein ligase XIAP (Homo sapiens) (P98170 whole entry, looked up, the tested form may be a part): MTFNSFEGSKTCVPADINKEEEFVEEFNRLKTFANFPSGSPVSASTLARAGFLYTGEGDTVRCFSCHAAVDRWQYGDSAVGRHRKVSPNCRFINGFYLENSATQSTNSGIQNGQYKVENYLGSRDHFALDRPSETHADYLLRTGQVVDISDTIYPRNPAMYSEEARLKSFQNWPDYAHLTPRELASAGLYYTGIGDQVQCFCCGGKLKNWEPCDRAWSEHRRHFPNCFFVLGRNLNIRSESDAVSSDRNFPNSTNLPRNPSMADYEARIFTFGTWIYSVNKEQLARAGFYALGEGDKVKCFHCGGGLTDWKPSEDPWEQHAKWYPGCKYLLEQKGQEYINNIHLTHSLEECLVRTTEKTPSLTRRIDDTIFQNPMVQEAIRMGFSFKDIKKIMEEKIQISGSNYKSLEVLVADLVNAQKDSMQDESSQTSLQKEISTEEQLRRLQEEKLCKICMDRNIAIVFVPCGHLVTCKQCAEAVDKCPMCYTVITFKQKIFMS
In the case of `O=C(O)CCCc1nc(-c2ccccc2)no1`, the displacement was -1.3%.

Consider `Cc1nn(CCC#N)c2[nH]c(=O)cc(C(F)(F)F)c12`, for which the displacement was -4.9%. For `C=CCSc1nnc(-c2ccccc2NC(=O)CC)c(=O)[nH]1`, the displacement was -1.1%. Regarding `CC(C)CNC(=O)NC(=O)COc1ncnc2sccc12`, the displacement was -1.4%. To `CCC(Oc1ccccc1)C(=O)N1CC(C)CC(C)C1` (centres undefined) belongs 2.4%; to `CCc1c(C)nc2c(Br)cccc2c1SCCC#N`, -0.5%; to `C#CCOCCOCCOCCNc1nc(N2CCN(C(=O)[C@H](CCCCN)n3cc([C@@H](N)C(C)CC)nn3)CC2)nc(N2CCN(C(=O)[C@H](CCCCN)n3cc([C@@H](N)CO)nn3)CC2)n1` (some centres undefined), 3.3%. For the molecule `CC(C)(C)n1nnnc1C(c1cccnc1)N1CCN(c2cccc(C(F)(F)F)c2)CC1` (centres undefined), the displacement was -2.9%. For `CCOC(=O)/C=C/S(=O)(=O)c1ccc(NC(C)=O)cc1`, the displacement is -2.6%. Take `CC(=O)Nc1cccc(NC(=O)Nc2cccc(Cl)c2C)c1`: the displacement was -2.6%. As for `CS(=O)(=O)N(CC(=O)Nc1ccc2c(c1)OCO2)c1ccccc1`, the displacement is 0.9%. As to `O=C(O)C(Cc1ccccc1)N1Cc2ccccc2C1=O` (centres undefined), the displacement was -8.8%. Then `COc1ccc(NC(=O)c2cc(OC)c(OC)cc2OC)c(S(=O)(=O)N2CCOCC2)c1`, with -3.3%; and `CN(C)S(=O)(=O)c1ccc(C(=O)Nc2ccnn2C2CCCCC2)cc1`, with -3.3%.

Consider `Fc1cccc(CSc2nc3ccncc3[nH]2)c1`, for which the displacement was -5.3%. Consider `CCN1CCN(C(=S)Nc2cc(S(=O)(=O)N(CC)CC)ccc2C)CC1`, for which the displacement was -2.7%. Regarding `CCC(C)NC(=O)Cc1c(OC)ccc2cc(Br)ccc12` (centres undefined), the displacement is -4.6%. Then `O=C(c1cc(COc2ccc(F)cc2F)on1)N1CCSCC1`, with -0.5%; and `Cc1ccc(Cn2nnc3c(=O)[nH]c(C4CCN(S(=O)(=O)c5ccc(C)cc5)CC4)nc32)cc1`, with -2%; and `Cc1ccc(C(NC(N)=O)c2ccccc2C)cc1` (centres undefined), with -1.9%.

Consider `CCOC(=O)Nc1ccc(OC)cc1S(=O)(=O)N1CCCCC1`, for which the displacement is -2.5%. Consider `CCNS(=O)(=O)c1ccc(Br)c(OC)c1`, for which the displacement is -3.2%.

For `Cc1ccc(N2N=C(c3ccc(Br)cc3)CCC2=O)cc1`, the displacement was -4.4%. As to `CN(C)C(CNC(=O)Cc1cccc(C(F)(F)F)c1)c1ccco1` (centres undefined), the displacement was -10.8%. Then `COc1ccc(C(=O)NC(=S)N2CC(C)OC(C)C2)cc1OC` (centres undefined), with -1.8%; and `CCOC(=O)N1CCC(N2Cc3cccc(C(=O)Nc4ccc(OC)c(OC)c4)c3C2=O)CC1`, with 1.9%. With `Cc1ccc(C(=O)Nc2ncc(C)s2)o1`, the displacement is -3.4%.

Take `COc1ccc(N(CC(O)CN2CCCCC2)S(=O)(=O)c2ccc(C)cc2)cc1` (centres undefined): the displacement is -3.7%. For the molecule `O=C(O)CCc1nc(-c2ccc(Cl)cc2)no1`, the displacement is -3.7%. On to `Cc1cc(NC(=O)COn2nnc3ccc(Cl)cc32)no1`, for which the displacement is -5.1%. Then `Cc1ccccc1N(CC(=O)O)S(C)(=O)=O`, with -4.6%; and `CCOC(=O)c1c(-c2ccc(C)o2)csc1NC(=O)CSc1nnnn1-c1ccccc1`, with -8.2%; and `O=C(CNC(=O)c1ccc(N2C(=O)c3ccccc3C2=O)cc1)OCC(=O)c1ccc(Cl)cc1`, with 77.6% (active). Then `CCCc1nc(NCc2ccc3c(c2)OCO3)c2nnn(Cc3ccccc3Cl)c2n1`, with 51.1% (active); and `CCOC(=O)c1c(-c2ccccc2)oc2ccc(O)c(CN3CCN(C)CC3)c12`, with -5.2%. `O=[N+]([O-])c1c(NCCO)cc(N2CCC3(CC2)OCCO3)c2nonc12`: the displacement is -5.3%.

For `CC(C)c1ccc(C2NC(=O)NC3=C2CCc2ccccc23)cc1` (centres undefined), the displacement is 52.5% (active).

`CCCOC(=O)/C(=C\C=C\c1ccco1)NC(=O)c1ccccc1`: the displacement is -0.1%. For the molecule `CCOC(=O)c1c(C)[nH]c(C)c1C(=O)CSc1nnc(-c2ccncc2)n1C`, the displacement is -0.3%. Then `CCCc1cc(=O)[nH]c(SCC(=O)N(CC)C2CCS(=O)(=O)C2)n1` (centres undefined), with -4.4%; and `CCCc1cc(-c2n[nH]c(=S)n2CC)cs1`, with -5.7%; and `CC(=O)Nc1ccc(NC(=O)C(C)c2cccc(C(=O)c3ccccc3)c2)cc1` (centres undefined), with 2.4%. Then `Fc1cccc(Cn2cc(C(=S)N3CCOCC3)c3ccccc32)c1`, with -4.3%.

Regarding `Cc1cc(=O)[nH]c(S/C=C/c2ccccc2)n1`, the displacement was 0.7%. With `O=C(Cn1cc2c(n1)CCCCC2)NC1CCN(Cc2ccccc2)CC1`, the displacement is -4.9%. To `CC1CCN(S(=O)(=O)c2ccc(N/N=C(/C#N)C(N)=O)cc2)CC1` belongs -6.4%; to `Cc1ccc(Cn2nnc3c(=O)[nH]c(C4CCN(S(=O)(=O)c5ccccc5)CC4)nc32)cc1`, -5.4%; to `CCC(C(=O)O/N=C(\N)c1ccc(Cl)cc1)c1ccccc1` (centres undefined), -3.6%. To `CCCNC(=O)C12CCC(C)(c3nc4cc(C)c(C)cc4nc31)C2(C)C` (centres undefined) belongs -3%; to `CC(=O)C(C(C)=O)C1(O)C(=O)c2ccccc2C1=O`, -3.4%.

`CN(C)CCNC(=O)c1ccccc1`: the displacement is -5.4%. Then `CCN1/C(=C/c2ccc3cc(C)ccc3[n+]2C)Sc2ccc3sccc3c21`, with 72.1% (active); and `COC(=O)c1cc2n3ccccc3c(C)c(-c3ccccc3)c-2c1C(=O)OC`, with 72.2% (active); and `COc1cc(OC)c(C(=O)NCC(c2cccs2)N(C)C)cc1OC` (centres undefined), with -4.3%. Then `CCN1/C(=C/c2ccc3cc(C)ccc3[n+]2CC)Sc2cc(C)ccc21`, with 1.8%; and `O=C1NC2=C(CCc3ccccc32)C(c2ccccc2)N1` (centres undefined), with -5.4%; and `O=C(c1ccc(F)cc1)N1CCCCC(Sc2nnnn2-c2ccccc2)C1=O` (centres undefined), with -21.1%.

Take `N#Cc1nc(COc2ccccc2)oc1N1CCN(Cc2ccccc2)CC1`: the displacement was 0.7%. Then `O=C(Nc1nnc(Cc2ccc(Cl)cc2)s1)C1CCCO1` (centres undefined), with -3.9%; and `O=c1[nH]nc(CNc2ccc(OC(F)(F)F)cc2)c2ccccc12`, with -3.9%. Take `CCN1CCCC1CNC(=O)Cn1cccc1C(=O)c1ccccc1` (centres undefined): the displacement is -6.4%. With `COC(=O)C(NNc1ccccc1C)(NC(=O)c1ccc(F)cc1)C(F)(F)F` (centres undefined), the displacement is -3.9%. `O=C(COc1cccc(NC(=O)c2cccc([N+](=O)[O-])c2)c1)c1ccc(Br)cc1`: the displacement was -6.2%. For the molecule `C[N+]1(CC(=O)OCCCc2ccccc2)CCCC1`, the displacement was -9.6%. In the case of `O=C(Cn1c(=O)oc2cc(S(=O)(=O)N3CCCCC3)ccc21)N1CCc2ccccc2C1`, the displacement was -5.2%. Then `Cc1cccc(OCC(=O)NNC(=O)c2cccs2)c1`, with -3.8%; and `COc1ccccc1N1CCN(C(=O)CCN2C(=O)c3cccc4cccc(c34)C2=O)CC1`, with -4.4%. With `COc1ccccc1N(C)S(=O)(=O)c1ccc(C(=O)Nc2ccc3nc(C)sc3c2)cc1`, the displacement was 1.3%. For `Cc1ccc(Cn2cccc2C2=NC(C)CO2)cc1` (centres undefined), the displacement was -0.2%. Then `N/C(=N\OC(=O)CCC1CCCC1)c1ccc([N+](=O)[O-])cc1`, with -1.2%. Regarding `Cc1ccc(C)c2[nH]c(=O)c(CN(Cc3ccco3)C(=S)NCC3CCCO3)cc12` (centres undefined), the displacement was 0.3%. Turning to `CCOC(=O)C1=C(C)NC(=NC)SC1c1ccccc1` (centres undefined), the displacement is -5%. To `CN(C)c1nc(N)nc(CSc2nnnn2-c2ccccc2)n1` belongs -5.7%; to `CC(=O)Nc1ccccc1OCC(=O)NCCc1ccc(Cl)cc1Cl`, -8.3%. Take `COCCNC(=O)CCSCc1ccccc1F`: the displacement was -1.3%. As for `c1ccc(Cn2nnc3c(NCc4ccc5c(c4)OCO5)nc(C4CC4)nc32)cc1`, the displacement was -10.8%. To `O=C(CNC(=O)c1ccc(N2C(=O)c3ccccc3C2=O)cc1)OCC(=O)c1ccccc1` belongs -3.8%; to `Cc1cc(OCC(=O)C(C)(C)C)c2c(C)c(C)c(=O)oc2c1`, -1.7%; to `O=C(OCCC1Oc2cccnc2NC1=O)c1ccc(F)cc1` (centres undefined), -2.6%. Turning to `Cc1ccccc1NC(=O)Cc1c(O)c2ccccc2[nH]c1=O`, the displacement was -1.1%. To `O=C1c2ccccc2-c2onc3ccc(N4CCCC4)c1c23` belongs -14.9%. Then `CCOC(=O)C1(CC2CC2)CCN(S(=O)(=O)/C=C/c2ccccc2)CC1`, with -6.8%. Take `Nc1nc(-c2ccco2)nn1S(=O)(=O)c1ccc(Cl)cc1`: the displacement is -2.1%. To `CC(=O)c1cc(-c2ccccc2)n(CC(=O)Nc2cc(C)cc(C)c2)c1C` belongs -1%; to `O=C(O)CCCc1nc(-c2ccc(Cl)cc2)no1`, 70.8% (active); to `Cc1ccc(Sc2nc(C)cc(C)c2S(C)(=O)=O)cc1`, -4.9%.

Consider `O=C(Nc1ccccc1C(F)(F)F)NC1CCCCC1`, for which the displacement was -2.8%. Turning to `CCCCOC(=O)Nc1ccc(OC)cc1S(=O)(=O)N1CCOCC1`, the displacement was 58.7% (active). `Cc1sc2ncn(-c3ccccc3)c(=O)c2c1C`: the displacement was 4.2%. To `S=C(Nc1ccc(Cl)cc1)N1CCN(C2CCCCC2)CC1` belongs -3.9%. As to `O=C(/C=C/c1ccco1)NCC(=O)N/N=C/c1ccccc1[N+](=O)[O-]`, the displacement is -3.9%. `CCC(C)(C(=O)NC1CCCC1)N(Cc1cccs1)C(=O)c1ccc2c(c1)OCO2` (centres undefined): the displacement is -5.3%. Then `CCOC(=O)c1c(C(=O)OCC)c(C)n(N2C(=O)CSC2=S)c1C`, with -39.5%; and `CC1(C)NC(C)(C)c2nonc2/C1=N\O`, with -3.8%.
